# From publication PMC9838217, “Structure of SALL4 zinc finger domain reveals link between AT-rich DNA binding and Okihiro syndrome”
# Changes are numbered by the printed parent chain.
# Experiments:
# Assay in all cases: HT-SELEX; high values mean tight binding
# Details in all cases: protein: recombinant; vector His6-GST; dsDNA, one strand shown
# SALL4 ZFC4 WT (HT-SELEX) = target: T1, SALL4 ZFC4 WT (HT-SELEX) (Mus musculus, UniProt Q8BX22 870-940)
# T1 sequence: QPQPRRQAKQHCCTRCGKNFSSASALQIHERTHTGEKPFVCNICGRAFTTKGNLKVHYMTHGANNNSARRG
# Outline: (§1)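 Purified recombinant mouse SALL4 zinc finger cluster 4 (residues 870–940, 1 µg) was incubated with library DNA (1.5 µg first cycle, 200 ng later) in 100 µl of 10 mM Tris–HCl pH 7.5, 50 mM NaCl, poly(dI-dC) and DTT for 10 min at room temperature, with Ni2+ bead capture and reselection for up to 6 cycles in triplicate. MiSeq reads were scanned for 6-mers. Binding signal is each canonical k-mer's read fraction as fold change relative to the initial random library.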
# [1] = target: T2, SALL4 ZFC4 R900W (HT-SELEX) (Mus musculus, UniProt Q8BX22 870-940, R900W)
# T2 sequence: T1 sequence with R31W
# Outline: as §1
# [2] = target: T3, SALL4 ZFC4 G921D (HT-SELEX) (Mus musculus, UniProt Q8BX22 870-940, G921D)
# T3 sequence: T1 sequence with G52D
# Outline: as §1
sequence,measurement,setting,value
AGCCTG,binding signal,SALL4 ZFC4 WT (HT-SELEX),0.325 ± 0.0218 fold-change vs cycle 0
same,binding signal,[1],0.402 ± 0.0338 fold-change vs cycle 0
same,binding signal,[2],0.531 ± 0.0708 fold-change vs cycle 0
CTGGAC,binding signal,SALL4 ZFC4 WT (HT-SELEX),0.396 ± 0.0407 fold-change vs cycle 0
same,binding signal,[1],0.495 ± 0.0552 fold-change vs cycle 0
same,binding signal,[2],0.584 ± 0.0722 fold-change vs cycle 0
AAGAGC,binding signal,SALL4 ZFC4 WT (HT-SELEX),0.752 ± 0.0601 fold-change vs cycle 0
same,binding signal,[1],0.917 ± 0.0813 fold-change vs cycle 0
same,binding signal,[2],1.02 ± 0.0502 fold-change vs cycle 0
AGTACT,binding signal,SALL4 ZFC4 WT (HT-SELEX),1.32 ± 0.0981 fold-change vs cycle 0
same,binding signal,[1],1.45 ± 0.094 fold-change vs cycle 0
same,binding signal,[2],1.4 ± 0.116 fold-change vs cycle 0
AGGAAA,binding signal,SALL4 ZFC4 WT (HT-SELEX),1.31 ± 0.0867 fold-change vs cycle 0
same,binding signal,[1],1.43 ± 0.085 fold-change vs cycle 0
same,binding signal,[2],1.35 ± 0.118 fold-change vs cycle 0
CCTCCA,binding signal,SALL4 ZFC4 WT (HT-SELEX),0.517 ± 0.0262 fold-change vs cycle 0
same,binding signal,[1],0.603 ± 0.0398 fold-change vs cycle 0
same,binding signal,[2],0.687 ± 0.0633 fold-change vs cycle 0
CGTAGA,binding signal,SALL4 ZFC4 WT (HT-SELEX),0.623 ± 0.00876 fold-change vs cycle 0
same,binding signal,[1],0.7054 ± 0.00296 fold-change vs cycle 0
same,binding signal,[2],0.786 ± 0.024 fold-change vs cycle 0
ACAACA,binding signal,SALL4 ZFC4 WT (HT-SELEX),1.16 ± 0.0181 fold-change vs cycle 0
same,binding signal,[1],1.28 ± 0.0315 fold-change vs cycle 0
same,binding signal,[2],1.25 ± 0.0467 fold-change vs cycle 0
ATCACG,binding signal,SALL4 ZFC4 WT (HT-SELEX),0.751 ± 0.0409 fold-change vs cycle 0
same,binding signal,[1],0.856 ± 0.012 fold-change vs cycle 0
same,binding signal,[2],0.923 ± 0.0125 fold-change vs cycle 0
CCGAAC,binding signal,SALL4 ZFC4 WT (HT-SELEX),0.325 ± 0.00544 fold-change vs cycle 0
same,binding signal,[1],0.387 ± 0.0114 fold-change vs cycle 0
same,binding signal,[2],0.512 ± 0.0786 fold-change vs cycle 0
ACAATC,binding signal,SALL4 ZFC4 WT (HT-SELEX),1.25 ± 0.051 fold-change vs cycle 0
same,binding signal,[1],1.38 ± 0.0687 fold-change vs cycle 0
same,binding signal,[2],1.36 ± 0.0869 fold-change vs cycle 0
ACATAA,binding signal,SALL4 ZFC4 WT (HT-SELEX),2.21 ± 0.177 fold-change vs cycle 0
same,binding signal,[1],1.96 ± 0.0742 fold-change vs cycle 0
same,binding signal,[2],1.75 ± 0.158 fold-change vs cycle 0
TTAAAA,binding signal,SALL4 ZFC4 WT (HT-SELEX),2.8 ± 0.232 fold-change vs cycle 0
same,binding signal,[1],2.26 ± 0.146 fold-change vs cycle 0
same,binding signal,[2],1.97 ± 0.21 fold-change vs cycle 0
ACCCAA,binding signal,SALL4 ZFC4 WT (HT-SELEX),0.736 ± 0.034 fold-change vs cycle 0
same,binding signal,[1],0.839 ± 0.0217 fold-change vs cycle 0
same,binding signal,[2],0.873 ± 0.0335 fold-change vs cycle 0
CGTAGC,binding signal,SALL4 ZFC4 WT (HT-SELEX),0.305 ± 0.0314 fold-change vs cycle 0
same,binding signal,[1],0.356 ± 0.00868 fold-change vs cycle 0
same,binding signal,[2],0.479 ± 0.0718 fold-change vs cycle 0
AGAATG,binding signal,SALL4 ZFC4 WT (HT-SELEX),1.34 ± 0.0249 fold-change vs cycle 0
same,binding signal,[1],1.52 ± 0.0481 fold-change vs cycle 0
same,binding signal,[2],1.35 ± 0.0697 fold-change vs cycle 0
ATATTG,binding signal,SALL4 ZFC4 WT (HT-SELEX),2.19 ± 0.214 fold-change vs cycle 0
same,binding signal,[1],1.8 ± 0.105 fold-change vs cycle 0
same,binding signal,[2],1.69 ± 0.149 fold-change vs cycle 0
CAATAA,binding signal,SALL4 ZFC4 WT (HT-SELEX),2.18 ± 0.182 fold-change vs cycle 0
same,binding signal,[1],1.91 ± 0.101 fold-change vs cycle 0
same,binding signal,[2],1.73 ± 0.173 fold-change vs cycle 0
AGTTAT,binding signal,SALL4 ZFC4 WT (HT-SELEX),2.81 ± 0.247 fold-change vs cycle 0
same,binding signal,[1],2.13 ± 0.15 fold-change vs cycle 0
same,binding signal,[2],1.89 ± 0.186 fold-change vs cycle 0
ATCGTC,binding signal,SALL4 ZFC4 WT (HT-SELEX),0.685 ± 0.0177 fold-change vs cycle 0
same,binding signal,[1],0.755 ± 0.0322 fold-change vs cycle 0
same,binding signal,[2],0.852 ± 0.0307 fold-change vs cycle 0
AAGATC,binding signal,SALL4 ZFC4 WT (HT-SELEX),1.25 ± 0.0866 fold-change vs cycle 0
same,binding signal,[1],1.42 ± 0.0452 fold-change vs cycle 0
same,binding signal,[2],1.44 ± 0.0439 fold-change vs cycle 0
GAATAC,binding signal,SALL4 ZFC4 WT (HT-SELEX),1.29 ± 0.026 fold-change vs cycle 0
same,binding signal,[1],1.41 ± 0.0467 fold-change vs cycle 0
same,binding signal,[2],1.34 ± 0.07 fold-change vs cycle 0
CTAAAG,binding signal,SALL4 ZFC4 WT (HT-SELEX),1.22 ± 0.0556 fold-change vs cycle 0
same,binding signal,[1],1.43 ± 0.0823 fold-change vs cycle 0
same,binding signal,[2],1.34 ± 0.112 fold-change vs cycle 0
ATGAAT,binding signal,SALL4 ZFC4 WT (HT-SELEX),3.02 ± 0.199 fold-change vs cycle 0
same,binding signal,[1],2.16 ± 0.113 fold-change vs cycle 0
same,binding signal,[2],1.92 ± 0.161 fold-change vs cycle 0
AACAGA,binding signal,SALL4 ZFC4 WT (HT-SELEX),1.28 ± 0.057 fold-change vs cycle 0
same,binding signal,[1],1.41 ± 0.0434 fold-change vs cycle 0
same,binding signal,[2],1.35 ± 0.0868 fold-change vs cycle 0
TCACCA,binding signal,SALL4 ZFC4 WT (HT-SELEX),0.829 ± 0.0293 fold-change vs cycle 0
same,binding signal,[1],0.931 ± 0.0104 fold-change vs cycle 0
same,binding signal,[2],0.988 ± 0.0172 fold-change vs cycle 0
ACATAG,binding signal,SALL4 ZFC4 WT (HT-SELEX),1.3 ± 0.0172 fold-change vs cycle 0
same,binding signal,[1],1.35 ± 0.0801 fold-change vs cycle 0
same,binding signal,[2],1.34 ± 0.0894 fold-change vs cycle 0
CGTTAG,binding signal,SALL4 ZFC4 WT (HT-SELEX),0.723 ± 0.0258 fold-change vs cycle 0
same,binding signal,[1],0.82 ± 0.0289 fold-change vs cycle 0
same,binding signal,[2],0.902 ± 0.0446 fold-change vs cycle 0
AATGGA,binding signal,SALL4 ZFC4 WT (HT-SELEX),1.38 ± 0.0388 fold-change vs cycle 0
same,binding signal,[1],1.47 ± 0.0617 fold-change vs cycle 0
same,binding signal,[2],1.39 ± 0.0841 fold-change vs cycle 0
TAAGCA,binding signal,SALL4 ZFC4 WT (HT-SELEX),1.282 ± 0.00819 fold-change vs cycle 0
same,binding signal,[1],1.3 ± 0.0615 fold-change vs cycle 0
same,binding signal,[2],1.26 ± 0.0364 fold-change vs cycle 0
